In ChEMBL document CHEMBL1157539, “Thousands of chemical starting points for antimalarial lead identification” (Nature, 2010):

system: Plasmodium falciparum; assay: GSK_TCMDC: Inhibition of Plasmodium falciparum 3D7 in whole red blood cells, using parasite LDH activity as an index of growth. Test compounds present at 2uM; assay type: functional

Row | Compound | Inhibition [%]
1 | Cc1ccccc1N1CCN(c2ccc(C(=O)NC3CC3)cn2)CC1.O=C(O)C(F)(F)F | 96
2 | COC(=O)c1ccccc1N1CCN(CCCCNC(=O)c2ccc(NC(=O)c3cc(Cl)cc(Cl)c3)cc2)CC1 | 100
3 | CN1CCN(c2nsc3ccc(-c4ccc(NC(=O)Nc5ccccc5)cc4)cc23)CC1.O=C(O)C(F)(F)F | 100
4 | NCC(NC(=O)c1ccc(-c2c[nH]c3ncccc23)s1)c1ccccc1.O=CO (configuration not stated) | 95
5 | Cc1ccc2c(-c3ccc([N+](=O)[O-])o3)cc(C)nc2c1 | 95
6 | CCOc1ccc(Br)cc1/C=C/C(=O)Nc1ccc(C2CCN(C)CC2)cc1 | 100
7 | Cl.Nc1nc(N)c2c(Cl)c(N(Cc3ccccc3)Cc3ccccc3)ccc2n1 | 96
8 | Cc1cc(NC(=O)Nc2ccc(C#N)cc2)c2ccccc2n1 | 100
9 | CCOC(=O)c1ccc(NC(=O)Nc2ccc(-c3cccc(-c4nc5cccc(C)c5[nH]4)c3)cc2)cc1 | 100
10 | O=C(CCC1CCCC1)N(Cc1ccc(-c2ccc(CNCCc3ccccc3)cc2)cc1)C1CCCNC1.O=C(O)C(F)(F)F (configuration not stated) | 90
11 | COc1ccc2c(NN=Cc3cccc(F)c3)ccnc2c1 | 100
12 | Cc1nc2c(Nc3nc(-c4ccncc4)cs3)ncnc2n1-c1ccccc1Cl | 97
13 | O=C(Nc1cccc(OCc2ccccc2)c1)c1ccc(CN2CCC(Cc3ccccc3)CC2)cc1 | 100
14 | Cl.O=S(=O)(Nc1cc2c(cc1OCCCN1CCCCC1)CCNCC2)c1ccc(-c2ccc(Cl)cc2)cc1 | 100
15 | CCNc1cc(C(=O)N[C@@H](Cc2ccccc2)[C@H](O)CNC(C)(C)CC(C)(C)C)c(F)c(N2CCCCS2(=O)=O)c1 | 94
16 | Cl.NC(=O)Nc1ccc2cn[nH]c2c1 | 97
17 | C=CCn1c(=N)c(C(=O)NCc2ccc(F)cc2)cc2c(=O)n3cccc(C)c3nc21 | 92
18 | COc1cccc(CNC(=O)c2ccnc(-c3ccc(CNCCOc4ccccc4)cc3)c2)c1.O=C(O)C(F)(F)F | 83
19 | Br.CCOCc1cn(CC(=O)c2ccc(-c3ccccc3)cc2)c(C)nc1=N | 93
20 | O=C(/C=C/c1ccc(Cl)c(Cl)c1)NCCCCCN1CCCN(C(=S)Nc2ccc(Cl)c(Cl)c2)CC1 | 96
21 | COc1ccc(CNCc2ccccc2)cc1-c1ccc(S(=O)(=O)NCCN2CCCC2)cc1.O=C(O)C(F)(F)F | 96
22 | CN1CCC(NCc2cccc(-c3nn(C)c4nc(NC5CCCC5)ncc34)c2)CC1 | 98
23 | CN1CCc2ccc(NC(=O)Nc3cccc([N+](=O)[O-])c3)cc2C1 | 87
24 | FC(F)(F)c1ccc2[nH]ccc(=NN=Cc3cccc(Cl)c3)c2c1 | 97
25 | Br.CCCCCCCN(CCCCCCC)CCNc1cc(C)nc2ccccc12 | 89
26 | COc1ccc(NC(=O)CCNc2cc(C)nc(NCCc3ccccc3)n2)cc1.O=C(O)C(F)(F)F | 85
27 | N=C(N)Nc1nc(-c2cccc(NC(=O)NCCc3c[nH]c4ccc(OCc5ccccc5)cc34)c2)cs1 | 100

system: Plasmodium falciparum; assay: GSK_TCMDC: Inhibition of Plasmodium falciparum Dd2 in whole red blood cells, using parasite LDH activity as an index of growth. Test compounds present at 2uM; assay type: functional

Row | Compound | Inhibition [%]
28 | COc1ccc(OC)c(-c2cccc(-c3cccc(NC(=O)c4ccc([N+](=O)[O-])o4)c3)n2)c1 | 97
29 | Fc1ccc2[nH]c(-c3cccc(-c4ccc(CN5CCCCC5)cc4)c3)nc2c1.O=C(O)C(F)(F)F | 97
30 | CC1(C)N=C(N)N=C(NOCCCCCCONC2=NC(N)=NC(C)(C)N2)N1 | 98
31 | O=C(c1ccc(O)c(-c2cc(Cl)cc(Cl)c2)c1)N1CCCC1 | 57
32 | CCC(CSC1CCCCC1)N(C)CCN(C)C(CC)CSC1CCCCC1.Cl (configuration not stated) | 98
33 | CN(C)c1ccc(CN2CCC(CNC(=O)c3cc(-c4ccccc4F)cs3)C2)cc1.O=C(O)C(F)(F)F (configuration not stated) | 33
34 | O=C(/C=C/c1ccc(Cl)c(Cl)c1)NCCCCCN1CCC(NC(=O)c2ccc(F)c(F)c2)CC1 | 20
35 | Cc1cccc2nc(-c3ccc(-c4ccc(NC(=O)Nc5ccc(Cl)c(Cl)c5)cc4)cc3)[nH]c12 | 100
36 | COc1ccc(CNC2Cc3ccccc3C2)cc1-c1ccc(S(=O)(=O)NCc2ccccc2)s1.O=C(O)C(F)(F)F | 25
37 | O=C(Nc1cccc(-c2ccc(-c3nc4cc(C(F)(F)F)ccc4[nH]3)cc2)c1)c1c[nH]cn1 | 21
38 | CS(=O)(=O)c1ccc(OCCCN(Cc2ccccc2C(F)(F)F)c2ccc(C#N)c(C(F)(F)F)c2)cc1 | 76
39 | O=C(O)C(F)(F)F.O=S(=O)(NCCN1CCCC1)c1ccc(-c2cccc(CNCc3ccccc3)c2)s1 | 43
40 | CN(CCO)Cc1cccc(-c2ccc(NC(=O)c3cccc(C#N)c3)cc2)c1.O=C(O)C(F)(F)F | 57
41 | Cc1ccccc1N1CCN(c2ccc(C(=O)NC3CC3)cn2)CC1.O=C(O)C(F)(F)F | 96
42 | COC(=O)c1ccccc1N1CCN(CCCCNC(=O)c2ccc(NC(=O)c3cc(Cl)cc(Cl)c3)cc2)CC1 | 42
43 | CN1CCN(c2nsc3ccc(-c4ccc(NC(=O)Nc5ccccc5)cc4)cc23)CC1.O=C(O)C(F)(F)F | 98
44 | NCC(NC(=O)c1ccc(-c2c[nH]c3ncccc23)s1)c1ccccc1.O=CO (configuration not stated) | 87
45 | Cc1ccc2c(-c3ccc([N+](=O)[O-])o3)cc(C)nc2c1 | 47
46 | CCOc1ccc(Br)cc1/C=C/C(=O)Nc1ccc(C2CCN(C)CC2)cc1 | 71
47 | Cl.Nc1nc(N)c2c(Cl)c(N(Cc3ccccc3)Cc3ccccc3)ccc2n1 | 2

Row | Compound | Inhibition [%]
48 | Cc1cc(NC(=O)Nc2ccc(C#N)cc2)c2ccccc2n1 | 49
49 | CCOC(=O)c1ccc(NC(=O)Nc2ccc(-c3cccc(-c4nc5cccc(C)c5[nH]4)c3)cc2)cc1 | 100
50 | O=C(CCC1CCCC1)N(Cc1ccc(-c2ccc(CNCCc3ccccc3)cc2)cc1)C1CCCNC1.O=C(O)C(F)(F)F (configuration not stated) | 71
51 | COc1ccc2c(NN=Cc3cccc(F)c3)ccnc2c1 | 95
52 | Cc1nc2c(Nc3nc(-c4ccncc4)cs3)ncnc2n1-c1ccccc1Cl | 96
53 | O=C(Nc1cccc(OCc2ccccc2)c1)c1ccc(CN2CCC(Cc3ccccc3)CC2)cc1 | 27
54 | Cl.O=S(=O)(Nc1cc2c(cc1OCCCN1CCCCC1)CCNCC2)c1ccc(-c2ccc(Cl)cc2)cc1 | 19
55 | CCNc1cc(C(=O)N[C@@H](Cc2ccccc2)[C@H](O)CNC(C)(C)CC(C)(C)C)c(F)c(N2CCCCS2(=O)=O)c1 | 63
56 | Cl.NC(=O)Nc1ccc2cn[nH]c2c1 | 0
57 | C=CCn1c(=N)c(C(=O)NCc2ccc(F)cc2)cc2c(=O)n3cccc(C)c3nc21 | 11
58 | COc1cccc(CNC(=O)c2ccnc(-c3ccc(CNCCOc4ccccc4)cc3)c2)c1.O=C(O)C(F)(F)F | 10
59 | Br.CCOCc1cn(CC(=O)c2ccc(-c3ccccc3)cc2)c(C)nc1=N | 72
60 | O=C(/C=C/c1ccc(Cl)c(Cl)c1)NCCCCCN1CCCN(C(=S)Nc2ccc(Cl)c(Cl)c2)CC1 | 0
61 | COc1ccc(CNCc2ccccc2)cc1-c1ccc(S(=O)(=O)NCCN2CCCC2)cc1.O=C(O)C(F)(F)F | 39
62 | CN1CCC(NCc2cccc(-c3nn(C)c4nc(NC5CCCC5)ncc34)c2)CC1 | 44
63 | CN1CCc2ccc(NC(=O)Nc3cccc([N+](=O)[O-])c3)cc2C1 | 3
64 | FC(F)(F)c1ccc2[nH]ccc(=NN=Cc3cccc(Cl)c3)c2c1 | 2
65 | Br.CCCCCCCN(CCCCCCC)CCNc1cc(C)nc2ccccc12 | 31
66 | COc1ccc(NC(=O)CCNc2cc(C)nc(NCCc3ccccc3)n2)cc1.O=C(O)C(F)(F)F | 0
67 | N=C(N)Nc1nc(-c2cccc(NC(=O)NCCc3c[nH]c4ccc(OCc5ccccc5)cc34)c2)cs1 | 30
